Hits are enriched below; roughly 2.5% of the tested compounds scored in any of these assays.
Cruzain Triton = qHTS Assay for Promiscuous and Specific Inhibitors of Cruzain (with detergent). 0.43% of 200,000 active. AID 1478, 2009. purified cruzain, Z-FR-AMC fluorescence, 0.01% Triton. Potency, µM, actives largely listed as inhibitors; also: nearly all actives have a fitted effect of over 40% in size
Target sequence (P25779 123-467 limits assumed): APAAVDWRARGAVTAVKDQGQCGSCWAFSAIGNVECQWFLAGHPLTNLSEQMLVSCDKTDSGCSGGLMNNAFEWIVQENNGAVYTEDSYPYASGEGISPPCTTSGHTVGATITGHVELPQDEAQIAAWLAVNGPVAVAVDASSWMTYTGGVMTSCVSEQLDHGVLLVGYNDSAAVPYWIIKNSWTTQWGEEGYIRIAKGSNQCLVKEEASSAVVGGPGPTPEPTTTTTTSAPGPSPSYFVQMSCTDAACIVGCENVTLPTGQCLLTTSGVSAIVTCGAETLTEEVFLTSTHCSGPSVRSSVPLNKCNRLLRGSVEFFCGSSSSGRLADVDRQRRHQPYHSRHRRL
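Steps: dispense cruzain (1.5 nM final) in acetate buffer pH 5.5 with DTT and 0.01% Triton X-100; pin-transfer compounds; incubate 15 min RT; add Z-FR-AMC (2 uM final); read fluorescence every 30 s, using the 60 s intensity change.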
Cruzain noTriton = qHTS Assay for Promiscuous and Specific Inhibitors of Cruzain (without detergent); Cruzipain (Trypanosoma cruzi), P25779; purified cruzain, Z-FR-AMC fluorescence, no detergent; Potency, µM, actives largely listed as inhibitors; 2.3% of 200,000 active; also: nearly all actives have a fitted effect of over 40% in size
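Purified cruzain at 1.5 nM, pre-incubated 15 min with compound at room temperature in 100 mM sodium acetate pH 5.5, 5 mM DTT, 0.00005% Triton X-100. Reaction started with 2 uM Z-FR-AMC; AMC fluorescence increase over 60 s gives rate.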
Large screens that a line does not name were inactive; ! = a repeat was not active. Calls follow the shape of the dose curve; as a rule, active = well fitted curve in the direction sought with a large enough effect; inconclusive = small, poorly fitted or top-dose-only effect, or another doubt; inactive = no such curve, though single readings can be large; an effect the other way counts as inactive or inconclusive.

CCCCCCC(=O)Nc1cc2nc3c(nc2cc1C)c(=O)n(C)c(=O)n3C	none
O=C(CSc1ccc2ccccc2n1)Nc1nsc(-c2ccc(Cl)cc2)n1	Cruzain noTriton 31.6µM!
O=C(NCCCN1CCc2ccccc2C1)C1CCN(c2nnc(-n3cccc3)s2)CC1	Cruzain Triton 25µM
COc1ccc(-n2nc(C(=O)Nc3ccccc3OC)c3c4ccccc4n(C)c3c2=O)cc1Cl	none
O=P1(O)Oc2c(c(-c3ccccc3)cc3ccccc23)-c2c(-c3ccccc3)cc3ccccc3c2O1	Cruzain noTriton inconclusive
Cc1cc(/C=C2/SC(=S)N(c3ccc([N+](=O)[O-])cc3)C2=O)c(C)n1-c1cccnc1	Cruzain noTriton 16µM
CC(C)c1ccc(C2C(C#N)=C(N)N3C(=C2C#N)Sc2ccccc23)cc1 (configuration not stated)	Cruzain noTriton 7.9µM
O=C(O)CSc1nnc2c3ccccc3c3ccccc3c2n1	none
CCOC(=O)c1c(C)[nH]c(C)c1S(=O)(=O)N1CCC(C(=O)Nc2ccc(C)c(N(C)C)c2)CC1	none
CCN(Cc1ccccc1)C(=O)Cn1c(=O)n(-c2ccc(F)c(Cl)c2)c(=O)c2sc3ccccc3c21	none
COc1ccc(CNC(=O)CCCN2C(=O)CCn3nc(-c4cn(C)c5ccccc45)cc32)cc1	none
COc1ccccc1/C=C/C(=C1/C(=O)N(c2ccccc2)N=C1C)c1ccc(C)cc1	Cruzain noTriton 25µM
COc1cc(Cl)c(C)cc1NC(=O)CSc1ncc(S(=O)(=O)c2ccc(C(C)(C)C)cc2)c(=O)[nH]1	Cruzain Triton 28µM
N#Cc1c(-c2ccccc2)cc(-c2ccccc2)nc1SCc1nnc(-c2ccccc2)o1	Cruzain noTriton 5.01µM
CCOC(=O)c1c(C)oc2nc(C)nc(N3CCN(c4ccc(C(C)=O)cc4)CC3)c12	none
O=S(=O)(c1ccc(Cl)cc1)c1nc(-c2ccccc2F)oc1NCc1ccccc1	none
O=C(CS(=O)(=O)c1nc(-c2ccc(Cl)cc2)cn1-c1ccccc1)Nc1ccc(F)cc1F	Cruzain noTriton 25µM
COC(=O)c1ccc(C2CC(=O)Nc3c2c(C)nn3-c2nc(C)cc(C)n2)cc1 (configuration not stated)	none
Cc1nc(SCc2nc3ccccc3[nH]2)c2oc3ccccc3c2n1	Cruzain Triton inconclusive, Cruzain noTriton 16µM
COc1ccccc1CN(Cc1cc2cc3c(cc2[nH]c1=O)OCCO3)Cc1nnnn1Cc1ccco1	Cruzain noTriton inconclusive
O=C1CCCC(=O)N1c1ccc(Oc2ccc(Cl)cc2)cc1	none
COc1ccc(N(Cc2cccs2)C(=O)COc2ccc(C(C)C)cc2)cc1	none
O=C(Nc1nc2ccccc2s1)c1cccn(Cc2ccccc2)c1=O	none
COc1ccc(-c2oc3ncn4nc(COc5ccc(C)cc5)nc4c3c2-c2ccc(OC)cc2)cc1	none
O=C(COC(=O)c1c2c(nc3ccccc13)CCCC2)Nc1ccc2c(c1)OCO2	Cruzain noTriton 25µM
COC(=O)c1c(NC(=O)CN2C(=O)NC3(CCc4ccccc4C3)C2=O)sc2c1CCCCC2 (configuration not stated)	Cruzain noTriton 13µM
CCOc1c(Br)cc(/C=N\NC(=O)c2ccccc2)cc1OC	none
CC(C)CC(NC(=O)C1CCCN1C(=O)OC(C)(C)C)C(=O)NCC(N)=O (configuration not stated)	none
O=C1CC(SCc2nc3ccccc3[nH]2)C(=O)N1c1ccc(F)cc1 (configuration not stated)	Cruzain noTriton inconclusive
COc1cccc(Nc2nc(-c3sc(N)nc3C)cs2)c1	Cruzain Triton inconclusive, Cruzain noTriton 12.6µM
CN(C)c1ccc(CN(Cc2ccco2)C(=O)COc2ccc(F)cc2)cc1	Cruzain noTriton inconclusive
Cc1ccc(-c2cc(C(=O)OCC(=O)Nc3cc(C)on3)c3ccccc3n2)c(C)c1	none
COc1ccc(-c2cc(C(=O)Oc3ccc(Br)cc3)c3ccccc3n2)cc1	Cruzain noTriton inconclusive
O[C@H](CN1CC1)[C@@H](O)CN1CC1	none
CCOC(=O)c1sc(NC(=O)c2ccc(CC)s2)nc1C	Cruzain noTriton 16µM
Cc1cc(NC(=O)CSc2nc3c(sc4ccccc43)c(=O)n2CCCN2CCOCC2)n[nH]1	none
O=S(=O)(c1ccc(-c2nc3ccccc3s2)cc1)N1CCCC1	Cruzain noTriton 25.1µM
OC[C@@H]1[C@@H](c2ccccc2)C(c2ccccc2)=NN1c1ccccc1	Cruzain noTriton 28.2µM
COc1ccc(C(=O)C(OC(=O)CNC(=O)c2ccco2)c2ccccc2)cc1 (configuration not stated)	Cruzain Triton 4µM, Cruzain noTriton 3.2µM
COc1ccc(N2CCN(S(=O)(=O)CCNC(=O)c3cc(=O)c4ccccc4o3)CC2)cc1	none
CC1(N)CCC(C(C)(C)N)CC1 (configuration not stated)	none
COc1ccc(CNC(=O)Cn2nc(C)n3cccc3c2=O)cc1	Cruzain noTriton 25.1µM
COc1ccc(Oc2ncc3nc(-c4cccs4)c(=O)n(Cc4cccc(OC)c4)c3n2)cc1	Cruzain noTriton 13µM
COc1ccc2[nH]c(=O)c(CN(C3CCCCC3)C(c3nnnn3Cc3ccco3)C(C)C)cc2c1 (configuration not stated)	Cruzain noTriton inconclusive
OC1C=C2CCN3Cc4cc5c(cc4C(C1O)C23)OCO5 (configuration not stated)	none
O=C(CN1C(=O)c2ccccc2C1=O)OC(C(=O)c1ccc(Cl)cc1)c1ccccc1 (configuration not stated)	Cruzain noTriton 32µM
Cc1ccc(-n2cc3c(c2-c2ccccc2Br)c(=O)n(C)c(=O)n3C)cc1N	none
COc1ccc(C(=O)Nn2c(SCc3ccc([N+](=O)[O-])cc3)nc3ccccc3c2=O)cc1	Cruzain noTriton 32µM
COc1ccccc1NS(=O)(=O)c1cc(NC(=O)Nc2cccc(C)c2)ccc1N1CCCCC1	Cruzain noTriton 5µM
O=C(Cc1ccccc1)Nc1ccc(NC(=O)c2cccc(Cl)c2)cc1	Cruzain noTriton 25µM
CCCCNC(=O)c1cc2c(=O)n3cccc(C)c3nc2n(Cc2ccncc2)c1=N	Cruzain Triton 22.4µM, Cruzain noTriton inconclusive
CCCCCCCCCCCCCCCC(=O)C(F)(F)F	none
N#Cc1ccc(-c2cccnc2)nc1SCC(=O)Nc1sc2c(c1C#N)CCC2	none
O=c1c(-c2cccs2)nc2cnc(Oc3cccc(Cl)c3)nc2n1C[C@H]1CCCO1	none
COc1cc(-c2ccc(N=Nc3ccc4c(S(=O)(=O)O)cc(S(=O)(=O)O)c(N)c4c3O)c(OC)c2)ccc1N=Nc1ccc2c(S(=O)(=O)O)cc(S(=O)(=O)O)c(N)c2c1O	Cruzain Triton 25µM!, Cruzain noTriton inconclusive
O=C(Nc1ccc(Cl)c(Cl)c1)Nc1nc(-c2ccccc2)cs1	Cruzain noTriton 10µM
CCOc1cc(CNC(=O)NC2COc3ccc(OC)cc3C2)cc(OCC)c1OCC (configuration not stated)	Cruzain noTriton inconclusive
COc1cccc(C2Nc3ccccc3-c3nnc(SCc4ccccc4)nc3O2)c1OC (configuration not stated)	none
COc1ccc(C2c3c(ccc4ccccc34)Oc3ncn4nc(Cc5ccc(OC)c(OC)c5)nc4c32)cc1 (configuration not stated)	none
C[C@@H]1CC[C@@]2(OC1)O[C@H]1[C@@H](O)[C@H]3[C@@H]4CC[C@H]5C[C@@H](O[C@@H]6O[C@H](CO)[C@H](O[C@@H]7O[C@H](CO)[C@@H](O)[C@H](O[C@@H]8OC[C@@H](O)[C@H](O)[C@H]8O)[C@H]7O[C@@H]7O[C@H](CO)[C@@H](O)[C@H](O[C@@H]8O[C@H](CO)[C@@H](O)[C@H](O)[C@H]8O)[C@H]7O)[C@H](O)[C@H]6O)[C@H](O)C[C@]5(C)[C@H]4CC[C@]3(C)[C@H]1[C@@H]2C	Cruzain noTriton inconclusive
COc1ccc(Cl)cc1NC(=O)CCn1nc(C)cc1C	none
CCn1cc(S(=O)(=O)CC(=O)Nc2ccc(C)cc2)c2ccccc21	none
Clc1ccc(-c2nnc(SCc3ccon3)o2)c(Cl)c1	none
Cc1ccc2oc(C(=O)N(Cc3sccc3C)C3CCS(=O)(=O)C3)c(C)c2c1 (configuration not stated)	none
COc1nc(-c2ccccc2Cl)ccc1C#N	none
O=C(NCCCCc1ccccc1)C12CN(Cc3ccccc3)CC1C(c1cccc([N+](=O)[O-])c1)=NO2 (configuration not stated)	none
O=C(CC(=O)Nc1ccccc1F)Nc1ccc2nc3n(c(=O)c2c1)CCCCC3	none
